Data published in the supplement of paper PMC6555819.

Key:
Assay in all cases: PBM binding z-score (relative to random genomic background probes); higher = stronger binding; sequences stand for … in GC…GCGATTGACAGCGTAGAATGAAGG
[1] = tested on: FXR:RXRa (NR concentration 270 nM, RXRa partner concentration 90 nM)
Outline: (§1)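 On custom Agilent 4×180K arrays, double-stranded probes with 34-nt variable regions carried direct-repeat seeds, single-nucleotide variants, half-site ablations or random human genomic background. Ligand-free nuclear receptor dimers were applied for 1 h, and binding was read with antibodies against each partner (one per run). Binding z-scores come from regression-normalized fluorescence, with the random background probes as reference.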

[2] = tested on: LXRa:RXRa (NR concentration 270 nM, RXRa partner concentration 90 nM)
Outline: as §1

[3] = tested on: LXRa homodimer (NR concentration 270 nM)
Outline: as §1

[4] = tested on: LXRb:RXRa (NR concentration 270 nM, RXRa partner concentration 90 nM)
Outline: as §1

[5] = tested on: LXRb homodimer (NR concentration 270 nM)
Outline: as §1

[6] = tested on: PPARa:RXRa (NR concentration 270 nM, RXRa partner concentration 90 nM)
Outline: as §1

[7] = tested on: PPARg:RXRa (NR concentration 180 nM, RXRa partner concentration 90 nM)
Outline: as §1

[8] = tested on: PPARg:RXRa 270nM:90nM, anti-RXR (NR concentration 270 nM, RXRa partner concentration 90 nM)
Outline: as §1

[9] = tested on: PPARg:RXRa 30nM:10nM, anti-RXR (NR concentration 30 nM, RXRa partner concentration 10 nM)
Outline: as §1

[10] = tested on: PPARg:RXRa 90nM:30nM, anti-RXR (NR concentration 90 nM, RXRa partner concentration 30 nM)
Outline: as §1

Sequence	PBM binding z-score [1]	PBM binding z-score [2]	PBM binding z-score [3]	PBM binding z-score [4]	PBM binding z-score [5]	PBM binding z-score [6]	PBM binding z-score [7]	PBM binding z-score [8]	PBM binding z-score [9]	PBM binding z-score [10]
TCTTGTAGATCAAAGGTTGAGAAAGCCGAAGCCT	0.89	0.864	-0.12	0.541	-0.308	3.14	5.99	6.2	5.78	6.91
CGAATTAGGTCAGAACAGGACAGTGAAGGATGAT	1.56	1.31	0.144	0.781	0.086	3.41	4.98	4.59	2.05	3.65
GCTAGCAGGCCATGTGGGTCACTCAATGACGGGC	-0.267	-0.154	-0.643	-0.292	-1.04	1.58	1.31	1.18	-0.316	0.415
ATCGAAAGGTCGGGGTGAGTATAGAGAAAGGGAA	3.39	3.1	0.378	3.56	1.97	4.39	2.87	2.83	1.07	2.04
TCTTGTAGATCAATAGAGGTTAAGAATGTGCGCT	0.658	2.14	0.456	1.44	0.239	1.91	0.259	1.56	2.73	1.97
TCTTGTAGATCAATAGAGTTTAAGAAAGTGCGCT	0.426	0.959	0.0611	0.0999	-0.184	0.514	-0.0887	1	2.5	1.99
CCCTACGGGTCACTCCAGGTTATAGCATCGGAGT	5.25	7.47	2.12	5.1	0.052	4.21	2.65	3.2	0.655	1.6
CCATACGGGTCACTGACAGGTTATAGCATTTGGA	4.49	4.04	0.394	3.31	0.0673	4.83	3.92	3.76	1.43	2.41
TCTAGCATGCCAGAGGGTCACTCAAGAGGTACGG	0.892	0.929	-0.463	1.43	-1.1	2.5	1.02	1.69	1.89	1.76
GCGACTGGGTCATCAGCAGGTTACCATAACTTAA	2.66	1.93	-0.34	2.04	-1.03	4.06	5.18	4.73	1.52	3.88
AATACAGGGTCATCGTAGGCCAGAGTGCGCACAG	7.13	6.46	2.47	4.75	1.07	5.99	6.7	6.16	2.72	4.73
CAAACTAGGTCAAAGGTGAAAGTCGAGCCAACCA	6.6	5.02	0.751	4.52	0.619	7.19	13.3	10.7	12.4	13.5
GATACAGGGTCGAGGCCAGAGTACGCGTATTGAT	0.882	0.531	-0.581	0.3	-1.21	1.99	1.21	0.874	0.198	0.515
ATCTCTAGGTAACCAAGTCCAGTGAATGCCGAAC	0.284	0.199	-0.00888	0.0348	0.546	0.54	0.444	0.891	0.172	0.381
TAGCCTAGGTCGTTGGGCCAGTATAGTACGCATC	0.234	-0.0129	-0.222	0.178	-0.371	0.544	0.271	0.0972	-0.401	-0.153
CGTCAAAGTTCAAGTAAGGTAACGTAAAGCACGC	6.99	6.43	4.16	4.1	1.85	5.15	5.02	5.63	2.56	4.25
TCAGACAGGTGCAGGTAACTCAGGTACGCAGTCG	0.317	0.617	-0.304	0.192	-0.936	0.506	0.493	1.31	2.88	2.35
TAGCCTAGGTCATTGGGCCAGTACAGTACGCATC	4.4	3.61	1.04	2.35	0.354	3.83	3.38	3.78	0.72	2.63
CCCGAAAGGTCGTGCTCAGGTGAGTATACCAAAC	5.73	4.05	0.438	3.37	0.415	4.94	2.94	3.87	0.899	2.53
ACTAGCAGGCCAAGTTTGGGTGACTCAAACAAAG	-0.397	-0.73	-0.818	-0.554	-0.715	-0.036	-0.341	-0.319	-0.347	-0.213
TCGAGTAGGTTTGGGGCATTCAGAATGGCGTCGA	-0.5	-0.529	-0.289	0.316	-0.295	0.0771	-0.558	0.475	0.701	0.598
CAAACTAGGTCACAGCGGTCAAAGTCCGTGCGTA	5.25	5.23	5.2	4.06	0.739	5.65	8.85	7.4	5.13	7.02
TCTGCTAGGTCAACGATGGACAGCTAATCTGCTA	3.08	2.24	-0.31	1.28	-0.137	3.07	2.78	3.12	2.13	2.56
GCTTGTGGATCAAGGTTAAGAAAGACTAAGCTAA	0.286	0.783	-0.433	0.442	-0.254	1.52	0.82	1.79	0.395	1.24
